Source: PubChem (The Scripps Research Institute Molecular Screening Center)
MITF primary – blocks human microphthalmia-associated transcription factor | O75030 | AlphaScreen MITF homodimerization, bead proximity signal | inhibition, % at 2.6 µM | hit rate 0.91% among 650,000 | AID 1259374; in the data active = inhibition above about 50%;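 note: 0% = vehicle wells with protein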
Target sequence (O75030 whole entry, looked up): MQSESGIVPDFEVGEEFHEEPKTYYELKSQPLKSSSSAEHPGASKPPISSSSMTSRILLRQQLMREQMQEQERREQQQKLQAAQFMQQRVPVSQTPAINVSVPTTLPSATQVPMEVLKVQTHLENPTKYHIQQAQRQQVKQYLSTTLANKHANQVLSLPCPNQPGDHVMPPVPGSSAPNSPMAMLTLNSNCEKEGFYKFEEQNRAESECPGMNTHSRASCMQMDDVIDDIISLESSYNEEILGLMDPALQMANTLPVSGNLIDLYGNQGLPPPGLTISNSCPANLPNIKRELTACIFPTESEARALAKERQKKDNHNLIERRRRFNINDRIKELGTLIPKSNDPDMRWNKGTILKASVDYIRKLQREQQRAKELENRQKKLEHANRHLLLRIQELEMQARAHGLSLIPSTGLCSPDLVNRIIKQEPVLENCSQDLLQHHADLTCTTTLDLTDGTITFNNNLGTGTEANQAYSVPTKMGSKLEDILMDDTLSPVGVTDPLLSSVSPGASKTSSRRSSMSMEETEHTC
GPR151 activ – activates the human receptor GPR151. Q8TDV0. PathHunter beta-arrestin GPR151 cells, luminescence. activation, % at 11.2 µM. hit rate 1% among 650,000. AID 1508602; in the data active = activation above about 4.9%;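 note: 0% = median of compound wells and 100% = cells with positive control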
TEAD-YAP block – TEAD-YAP interaction inhibition; HEK-TIYL cells, TEAD-Gal4/YAP UAS-luciferase luminescence; inhibition, % at 9.12 µM; hit rate 1.4% among 640,000; in the data active = inhibition above about 32%;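 note: 0% = median of test compound wells and 100% = reference inhibitor wells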
FBW7 act – human FBW7 E3 ligase activation, primary screen. Q969H0. AlphaScreen FBW7–phospho-cyclin E peptide binding, activator screen. normalized activity (activation), % at 26.1 µM. hit rate 0.13% among 650,000. AID 1259310; in the data active = normalized activity above about 1.9%;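 note: purified mutant Fbw7 with reduced substrate affinity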
The depositor's hits bear a star. A selection: hits, their analogues and other compounds. The true share with any hit is near 3.5%.

Results for CCn1nc(-c2ccc([N+](=O)[O-])cc2)nc2c(=O)n(C)c(=O)nc1-2 ?
MITF primary: 9; GPR151 activ: -8; TEAD-YAP block: 70*; FBW7 act: 0

Results for CN(C)c1ccc(/C=C2/C(=O)NC(=S)N(c3ccccc3F)C2=O)cc1 ?
MITF primary: 10; GPR151 activ: 1; TEAD-YAP block: 4; FBW7 act: 0

What do the screens show for `COc1ccc(CC(C)NC2CCCCNC2=O)cc1` (stereo unspecified)?
MITF primary: 12; GPR151 activ: -1; TEAD-YAP block: 8; FBW7 act: 0

How did COCc1c(C(=O)NCc2ccccn2)c(=O)cc(C)n1CCCc1ccccc1 do in these assays?
MITF primary: -17; GPR151 activ: 1; TEAD-YAP block: -1; FBW7 act: 0

Results for CCC1/C=C/C=C/C[C@H](C)[C@@H](O)[C@](C)(O)C(=O)[C@@H](C)[C@H](O)[C@@H](C)C(=O)[C@H](C)[C@@H](O)[C@H](C)/C=C/C(=O)OC2[C@@H](C)C(CC1)OC1(CC[C@@H](C)C(C[C@H](C)O)O1)[C@@H]2C (stereo partly specified) ?
MITF primary: -1; GPR151 activ: 4; TEAD-YAP block: 94*; FBW7 act: 0

How did CCOc1cc(CN2CCN(CCO)CC2)ccc1OC do in these assays?
MITF primary: 8; GPR151 activ: -1; TEAD-YAP block: 5; FBW7 act: 1

How did CCOC(=O)C1C2NC(=S)N(c3ccc(Cl)cc3)C1(C)Oc1c(OC)cccc12 (stereo unspecified) do in these assays?
MITF primary: 26; GPR151 activ: 1; TEAD-YAP block: 62*; FBW7 act: -1

Results for Cc1ccc(N2C(=O)NC(=O)/C(=C/c3ccc([N+](=O)[O-])o3)C2=O)cc1 ?
MITF primary: 70*; GPR151 activ: 0; TEAD-YAP block: 0; FBW7 act: 0

How did CN(C)c1ccc(/C=C2/C(=O)NC(=S)N(Cc3ccco3)C2=O)cc1 do in these assays?
MITF primary: 76*; GPR151 activ: 0; TEAD-YAP block: 14; FBW7 act: -1

Results for O=C(c1ccc(N2CC3CC(C2)c2cccc(=O)n2C3)c([N+](=O)[O-])c1)N1CCCCCC1 (stereo unspecified) ?
MITF primary: 4; GPR151 activ: 1; TEAD-YAP block: 2; FBW7 act: 0

Results for CC(C)CCCC(C)NC(=O)C(Cl)(Cl)Cl (stereo unspecified) ?
MITF primary: -21; GPR151 activ: 0; TEAD-YAP block: 4; FBW7 act: 0

Results for COc1ccc(N2CCN(Cc3ccc(F)cc3F)CC2)cc1 ?
MITF primary: 56*; GPR151 activ: -2; TEAD-YAP block: -3; FBW7 act: 0

Results for C[n+]1c2ccccc2nc2ccc(NC3CCCCC3N)cc21 (stereo unspecified) ?
MITF primary: 20; GPR151 activ: 0; TEAD-YAP block: 77*; FBW7 act: 0

How did COc1ccc(/C=C2\CCCc3c(-c4ccccc4)cc(-c4ccccc4)[n+](C)c32)cc1 do in these assays?
MITF primary: -3; GPR151 activ: 1; TEAD-YAP block: 92*; FBW7 act: 0

What do the screens show for `CC(=O)c1c(O)n(C)c(=S)n(C)c1=O`?
MITF primary: -19; GPR151 activ: -1; TEAD-YAP block: 1; FBW7 act: 0

What do the screens show for `CCC/C(=N\OCC)C1C(=O)CC(CC(C)SCC)CC1=O` (stereo unspecified)?
MITF primary: 8; GPR151 activ: 1; TEAD-YAP block: -2; FBW7 act: 0

What do the screens show for `CCN1CCC(O)(c2ccccc2)C(C(=O)c2ccccc2)C1` (stereo unspecified)?
MITF primary: 9; GPR151 activ: -1; TEAD-YAP block: 4; FBW7 act: 2.0*

What do the screens show for `C[C@H]1CCC/C=C/[C@@H]2C[C@H](O)C[C@H]2[C@H](O)/C=C/C(=O)O1`?
MITF primary: 11; GPR151 activ: -3; TEAD-YAP block: 68*; FBW7 act: 0

What do the screens show for `CCCCc1nc2ccccc2c(=O)n1-c1ccccc1O`?
MITF primary: 12; GPR151 activ: -1; TEAD-YAP block: 11; FBW7 act: 0

Results for COc1ccc(OC)c(CN2CCN(Cc3ccccc3)CC2)c1 ?
MITF primary: 6; GPR151 activ: 0; TEAD-YAP block: -5; FBW7 act: 0

Results for COc1ccc(N2C(=O)/C(=C/c3ccc(Br)o3)C(=O)NC2=S)cc1 ?
MITF primary: 60*; GPR151 activ: -1; TEAD-YAP block: 9; FBW7 act: 0

What do the screens show for `O=C1C=CC(=O)c2c(O)cccc21`?
MITF primary: 108*; GPR151 activ: 0; TEAD-YAP block: 2; FBW7 act: 0

Results for CN(C)c1ccc(-c2cc[n+](C)cc2)cc1 ?
MITF primary: 17; GPR151 activ: 2; TEAD-YAP block: 56*; FBW7 act: 0

What do the screens show for `COC(=O)c1cccc2c(C[N+](C)(C)C)c[nH]c12`?
MITF primary: -5; GPR151 activ: -1; TEAD-YAP block: 5; FBW7 act: 0

Results for COc1cc(NC(=O)CN2C(=O)C(C)N=C(c3ccccc3)c3ccccc32)cc(OC)c1 (stereo unspecified) ?
MITF primary: 5; GPR151 activ: 0; TEAD-YAP block: 37*; FBW7 act: 0

Results for CCOC(=O)c1c(CN2CCCC2)n(Cc2ccccc2)c2cc(Br)c(O)cc12 ?
MITF primary: -6; GPR151 activ: 1; TEAD-YAP block: -17; FBW7 act: 0

Results for COc1ccc(CCNCc2cccc(OC)c2OC)cc1 ?
MITF primary: 47; GPR151 activ: 2; TEAD-YAP block: 1; FBW7 act: 0

Results for CCOc1cc(C=C2C(=O)NC(=S)NC2=O)cc(Br)c1OCC(=O)O ?
MITF primary: 12; GPR151 activ: 0; TEAD-YAP block: 7; FBW7 act: 0

How did O=C(CCC(=O)OCC(=O)c1ccc(Br)cc1)Nc1ccc(Cl)cc1C(=O)c1ccccc1 do in these assays?
MITF primary: 11; GPR151 activ: 1; TEAD-YAP block: 3; FBW7 act: 0

What do the screens show for `Cc1cc(-n2c(/C=C/c3ccc([N+](=O)[O-])cc3)nc3ccccc3c2=O)ccc1Br`?
MITF primary: 9; GPR151 activ: 0; TEAD-YAP block: 0; FBW7 act: 0

Results for CCS(=O)(=O)Nc1cccc(N2CCC(NC(C)Cc3ccsc3)CC2)c1 (stereo unspecified) ?
MITF primary: -2; GPR151 activ: 0; TEAD-YAP block: 0; FBW7 act: 0

Results for O=C1NC(=O)C(=Cc2ccc([N+](=O)[O-])o2)C(=O)N1 ?
MITF primary: 79*; GPR151 activ: 2; TEAD-YAP block: 4; FBW7 act: -1
